# Reference: PubChem BioAssay (Tox21)
# Unmarked numbers belong to inactive results. Records with an inconclusive call do not appear. Entries that show only a call come without a potency. Active and inactive are the calls of the source. Unless noted, the call rests on the fitted dose curve; in most records, active means well fitted curve in the direction sought with a large enough effect in the repeat runs; inconclusive means weak or mixed curves; inactive means no such curve, though single readings can be large; an effect the other way counts as inactive or inconclusive.
# Key:
# [1] = qHTS assay for small molecules that induce genotoxicity in human embryonic kidney cells expressing luciferase-tagged ATAD5 (AID 651632); further: nearly all actives have a fitted effect of over 15% in size
# Method in brief: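 Luminescence read-out: after 16 hr compound exposure at 37C, ATAD5-luciferase HEK293T cells received Amplite, 30 min RT, then CCD imaging. A rise in signal marks genotoxic stress.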
# [2] = qHTS assay for small molecule agonists of the p53 signaling pathway - cell viability (AID 651633; calls by dose curve; further: nearly all actives have a fitted effect of over 30% in size; further: potency means the concentration at half of the fitted maximal effect)
# Method in brief: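 p53RE-bla cells were treated with compound for 16 hours at 37 C. Cytotoxicity was then measured as CellTiter-Glo luminescence after 30 min at room temperature.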
# [3] = qHTS assay for small molecules that induce genotoxicity in human embryonic kidney cells expressing luciferase-tagged ATAD5 - cell viability (AID 651634; calls by dose curve; further: nearly all actives have a fitted effect of over 25% in size)
# Method in brief: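 HEK293T ATAD5-luc cells, 2,000/well; compound 15.5 hr, 37C/5% CO2; CellTiter-Fluor 30 min, 37C; fluorescence read.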
# [4] = qHTS assay for small molecule disruptors of the mitochondrial membrane potential - cell viability (AID 720634; calls by dose curve;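 further: human HepG2 liver cancer cells; series mostly up to about 83 µM; nearly all actives have a fitted effect of over 20% in size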)
# Method in brief: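 Luminescence from CellTiter-Glo (ATP content) gave viability in HepG2 cells, read in the same wells as the MMP dye assay after 1 hr compound exposure at 37 C.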
# [5] = qHTS assay to test for compound auto fluorescence at 590 nm (red) in HepG2 cells (AID 720674)
# Method in brief: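 Seeding: 2,000 HepG2 cells/well, MEM/10% FBS, overnight 37 C. Dosing: compound vs DMSO. Incubation: 1 hr, 37 C, 5% CO2. Read: fluorescence 540 ex/590 em, Rose Bengal sodium as red reference.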
# [6] = qHTS assay to test for compound auto fluorescence at 535 nm (green) in HepG2 cells (AID 720675)
# [7] = qHTS assay to test for compound auto fluorescence at 460 nm (blue) in HEK293 cells (AID 720678)
# Method in brief: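 HEK293 cells (2,000 per well, medium with 10% dialyzed FBS) attached for 4-5 hr at 37C, then received compound and stood overnight at 37C, 5% CO2. Blue fluorescence was read at Ex/Em 405/460 nm and expressed relative to triamterene.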
# [8] = qHTS assay to test for compound auto fluorescence at 590 nm (red) in HEK293 cells (AID 720679)
# Method in brief: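 HEK293 cells (2,000/well, medium with 10% dialyzed FBS) attached for 4-5 hr at 37C, received 23 nL compound and were incubated overnight at 37C, 5% CO2. Red fluorescence was then read at 540/590nm Ex/Em, referenced to Rose Bengal sodium.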
# [9] = qHTS assay to test for compound auto fluorescence at 535 nm (green) in HEK293 cells (AID 720680)
# [10] = qHTS assay to test for compound auto fluorescence at 460 nm (blue) in HEK293 cell free culture (AID 720681)
# Method in brief: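 Compounds were added to cell-free DMEM with 10% FBS and fluorescence read directly. The blue channel used 405 nm excitation and 460 nm emission, with triamterene as the reference fluorophore.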
# [11] = qHTS assay to test for compound auto fluorescence at 535 nm (green) in HEK293 cell free culture (AID 720682)
# Method in brief: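 Fluorescein serves as the green reference fluorophore; each compound's intrinsic emission at 535 nm (excitation 485 nm) is reported as an equivalent amount of that dye, measured in serum-containing DMEM without cells.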
# [12] = qHTS assay to test for compound auto fluorescence at 590 nm (red) in HEK293 cell free culture (AID 720683)
# Method in brief: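 Cell-free wells of DMEM with 10% FBS received compound, and intrinsic fluorescence was read at excitation/emission 540/590 nm. Values expressed as equivalence to Rose Bengal sodium.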
# [13] = qHTS assay to test for compound auto fluorescence at 590 nm (red) in HepG2 cell free culture (AID 720684)
# Method in brief: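 Auto fluorescence equivalency versus Rose Bengal sodium, red channel Ex/Em 540/590 nm; compounds in cell-free MEM/10% FBS; DMSO vehicle control.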
# [14] = qHTS assay to test for compound auto fluorescence at 535 nm (green) in HepG2 cell free culture (AID 720686)
# [15] = qHTS assay to test for compound auto fluorescence at 460 nm (blue) in HepG2 cells (AID 720687)
# Method in brief: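 HepG2 cells in MEM with 10% FBS, attached overnight at 37 C, were exposed to compound or DMSO for 1 hr at 37 C, 5% CO2. Blue fluorescence was read at 405/460 nm, with triamterene as reference fluorophore.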
# [16] = qHTS assay to test for compound auto fluorescence at 460 nm (blue) in HepG2 cell free culture (AID 720685)
# Method in brief: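 Cell-free plates of MEM plus 10% FBS received 23 nL compound or DMSO vehicle; blue-channel (405/460 nm) intensity scored against triamterene as reference fluorophore.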
# [17] = target: Glucocorticoid receptor (Homo sapiens) (UniProt P04150); test: qHTS assay to identify small molecule agonists of the glucocorticoid receptor (GR) signaling pathway (AID 720691; active means well fitted activation curve with a large enough effect in the signal ratio in the repeat runs, not every such curve was filed as active; the % refers to the signal ratio)
# Method in brief: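 HeLa GR-bla reporter line; cells pre-incubated 4 h, compound in DMSO 18 h at 37 C; LiveBLAzer B/G FRET substrate 2 h RT; fluorescence intensity read-out.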
# [18] = target: Glucocorticoid receptor (Homo sapiens) (UniProt P04150); test: qHTS assay to identify small molecule antagonists of the glucocorticoid receptor (GR) signaling pathway (AID 720692; active means well fitted inhibition curve with a large enough effect in the signal ratio in the repeat runs, not every such curve was filed as active; the % refers to the signal ratio)
# Method in brief: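 Read-out: beta-lactamase FRET substrate fluorescence, 2 h at room temperature, in HeLa cells stably carrying a GRE-driven bla reporter. Compounds were co-incubated with 5 nM dexamethasone agonist (final) for 18 h at 37 C.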
# Chain of Glucocorticoid receptor (Homo sapiens) (P04150 whole entry, looked up): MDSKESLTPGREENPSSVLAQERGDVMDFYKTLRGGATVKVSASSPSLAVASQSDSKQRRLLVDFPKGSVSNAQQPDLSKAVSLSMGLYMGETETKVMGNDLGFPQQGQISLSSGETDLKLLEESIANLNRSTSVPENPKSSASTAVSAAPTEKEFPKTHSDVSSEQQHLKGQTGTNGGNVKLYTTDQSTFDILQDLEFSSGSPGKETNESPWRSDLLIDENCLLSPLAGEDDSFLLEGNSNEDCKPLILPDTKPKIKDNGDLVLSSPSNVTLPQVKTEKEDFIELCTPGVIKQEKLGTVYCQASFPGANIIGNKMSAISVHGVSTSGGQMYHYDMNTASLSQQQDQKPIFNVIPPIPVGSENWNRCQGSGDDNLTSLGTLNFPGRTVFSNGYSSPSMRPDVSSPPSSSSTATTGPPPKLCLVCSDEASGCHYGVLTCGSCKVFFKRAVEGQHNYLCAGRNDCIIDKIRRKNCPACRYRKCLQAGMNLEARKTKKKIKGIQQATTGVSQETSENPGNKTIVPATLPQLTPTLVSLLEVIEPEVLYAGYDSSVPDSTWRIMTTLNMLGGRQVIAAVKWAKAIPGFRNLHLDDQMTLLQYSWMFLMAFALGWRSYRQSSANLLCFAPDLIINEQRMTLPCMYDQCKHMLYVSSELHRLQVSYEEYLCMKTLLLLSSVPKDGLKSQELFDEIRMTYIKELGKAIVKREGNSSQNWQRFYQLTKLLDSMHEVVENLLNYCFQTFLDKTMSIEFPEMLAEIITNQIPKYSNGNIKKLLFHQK
smiles,measurement,setting,value
CCCCCCCCCCCCCOC(=O)CCSCCC(=O)OCCCCCCCCCCCCC,Potency,[1],inactive
same,Potency,[2],inactive
same,Potency,[3],inactive
same,outcome,[4],inactive
same,"fluorescence, relative to Rose Bengal",[5],0.06% [at 18.6 µM]
same,"fluorescence, % of fluorescein control",[6],-0.0137% [at 18.6 µM]
same,"fluorescence, % of triamterene",[7],0.0236% [at 18.6 µM]
same,"fluorescence, % of fluorescent control",[8],0.358% [at 18.6 µM]
same,"fluorescence, % of fluorescein",[9],-0.0169% [at 18.6 µM]
same,"fluorescence, % of fluorescent control",[10],-0.0348% [at 18.6 µM]
same,activity change,[11],0.0335% [at 18.6 µM]
same,"fluorescence, % of fluorescent control",[12],0.0989% [at 18.6 µM]
same,"fluorescence, % of Rose Bengal",[13],-0.0106% [at 18.6 µM]
same,"fluorescence, % of fluorescein control",[14],-0.0124% [at 18.6 µM]
same,"fluorescence, % of fluorescent control",[15],-0.106% [at 18.6 µM]
CCN(CC)CCOc1ccccc1C(=O)CCc1ccccc1,Potency,[1],inactive
same,Potency,[2],inactive
same,Potency,[3],inactive
same,outcome,[4],inactive
same,outcome,[5],inactive
same,outcome,[6],inactive
same,Potency,[7],inactive
same,outcome,[8],inactive
same,outcome,[9],inactive
same,Potency,[10],inactive
same,outcome,[11],inactive
same,outcome,[12],inactive
same,outcome,[13],inactive
same,Potency,[16],inactive
same,outcome,[14],inactive
same,Potency,[15],inactive
CC(=O)C(=O)CC(C)C,Potency,[1],inactive
same,Potency,[2],inactive
same,Potency,[3],inactive
same,outcome,[4],inactive
same,outcome,[5],inactive
same,outcome,[6],inactive
same,Potency,[7],inactive
same,outcome,[8],inactive
same,outcome,[9],inactive
same,Potency,[10],inactive
same,outcome,[11],inactive
same,outcome,[12],inactive
same,outcome,[13],inactive
same,outcome,[14],inactive
same,Potency,[15],inactive
same,Potency,[17],inactive
O=C(O)CO,Potency,[1],inactive
same,Potency,[2],inactive
same,Potency,[3],inactive
same,outcome,[4],inactive
same,outcome,[5],inactive
same,outcome,[6],inactive
same,Potency,[7],inactive
same,outcome,[8],inactive
same,outcome,[9],inactive
same,Potency,[10],inactive
same,outcome,[11],inactive
same,outcome,[12],inactive
same,outcome,[13],inactive
same,Potency,[16],inactive
same,outcome,[14],inactive
O=C(O)c1cc(Cl)cc(Cl)c1O,Potency,[1],inactive
same,Potency,[2],inactive
same,Potency,[3],inactive
same,outcome,[4],inactive
same,outcome,[5],inactive
same,outcome,[6],inactive
same,Potency,[7],inactive
same,outcome,[8],inactive
same,outcome,[9],inactive
same,Potency,[10],inactive
same,outcome,[11],inactive
same,outcome,[12],inactive
same,outcome,[13],inactive
same,Potency,[16],inactive
same,outcome,[14],inactive
same,Potency,[15],inactive
Cc1ccc(S(=O)(=O)NC(=O)NC2CCCCC2)cc1,Potency,[1],inactive
same,Potency,[2],inactive
same,Potency,[3],inactive
same,outcome,[4],inactive
same,outcome,[5],inactive
same,outcome,[6],inactive
same,Potency,[7],inactive
same,outcome,[8],inactive
same,outcome,[9],inactive
same,Potency,[10],inactive
same,outcome,[11],inactive
same,outcome,[12],inactive
same,outcome,[13],inactive
same,outcome,[14],inactive
same,Potency,[15],inactive
same,Potency,[17],inactive
same,Potency,[18],inactive
CCCc1nc2c(C)cc(-c3nc4ccccc4n3C)cc2n1Cc1ccc(-c2ccccc2C(=O)O)cc1,Potency,[1],inactive
same,Potency,[2],inactive
same,Potency,[3],inactive
same,outcome,[4],inactive
same,outcome,[5],inactive
same,outcome,[6],inactive
same,Potency,[7],inactive
same,outcome,[8],inactive
same,outcome,[9],inactive
same,Potency,[10],inactive
same,outcome,[11],inactive
same,outcome,[12],inactive
same,outcome,[13],inactive
same,Potency,[16],inactive
same,outcome,[14],inactive
same,Potency,[15],inactive
same,Potency,[17],inactive
COc1cc(NCc2ccc3nc(N)nc(N)c3c2C)cc(OC)c1OC,Potency,[1],inactive
same,Potency,[2],335 nM (active)
same,Potency,[3],inactive
same,outcome,[4],inactive
same,outcome,[5],inactive
same,outcome,[6],inactive
same,Potency,[7],inactive
same,outcome,[8],inactive
same,outcome,[9],inactive
same,Potency,[10],inactive
same,outcome,[11],inactive
same,outcome,[12],inactive
same,outcome,[13],inactive
same,Potency,[16],inactive
same,outcome,[14],inactive
same,Potency,[15],inactive
same,Potency,[17],inactive
C=Cc1ccc(OC(C)=O)cc1,Potency,[1],inactive
same,Potency,[2],inactive
same,Potency,[3],inactive
same,outcome,[4],inactive
same,outcome,[5],inactive
same,outcome,[6],inactive
same,Potency,[7],inactive
same,outcome,[8],inactive
same,outcome,[9],inactive
same,Potency,[10],inactive
same,outcome,[11],inactive
same,outcome,[13],inactive
same,Potency,[16],inactive
same,outcome,[14],inactive
same,Potency,[15],inactive
same,Potency,[17],inactive
same,Potency,[18],inactive
CC(C)C1CCC(C(=O)N[C@H](Cc2ccccc2)C(=O)O)CC1 (some centres undefined),Potency,[1],inactive
same,Potency,[2],inactive
same,Potency,[3],inactive
same,outcome,[4],inactive
same,outcome,[5],inactive
same,outcome,[6],inactive
same,Potency,[7],inactive
same,outcome,[8],inactive
same,outcome,[9],inactive
same,Potency,[10],inactive
same,outcome,[11],inactive
same,outcome,[12],inactive
same,outcome,[13],inactive
same,Potency,[16],inactive
same,outcome,[14],inactive
same,Potency,[15],inactive
same,Potency,[17],inactive
OCC(CO)n1cnc(-c2ccc(F)cc2)c1-c1ccnc(Oc2ccccc2)n1,Potency,[1],inactive
same,Potency,[2],inactive
same,Potency,[3],inactive
same,outcome,[4],inactive
same,outcome,[5],inactive
same,outcome,[6],inactive
same,Potency,[7],inactive
same,outcome,[8],inactive
same,outcome,[9],inactive
same,Potency,[10],inactive
same,outcome,[13],inactive
same,Potency,[16],inactive
same,outcome,[14],inactive
same,Potency,[15],inactive
same,Potency,[17],inactive
COc1ccc2nc(S(=O)Cc3ncc(C)c(OC)c3C)[nH]c2c1 (centres undefined),Potency,[1],inactive
same,Potency,[2],inactive
same,Potency,[3],inactive
same,outcome,[4],inactive
same,outcome,[5],inactive
same,outcome,[6],inactive
same,Potency,[7],inactive
same,outcome,[8],inactive
same,outcome,[9],inactive
same,Potency,[10],inactive
same,outcome,[11],inactive
same,outcome,[13],inactive
same,outcome,[14],inactive
same,Potency,[15],inactive
Cc1ccc(N(CC2=NCCN2)c2cccc(O)c2)cc1,Potency,[1],inactive
same,Potency,[2],inactive
same,Potency,[3],inactive
same,outcome,[4],inactive
same,outcome,[5],inactive
same,outcome,[6],inactive
same,Potency,[7],inactive
same,outcome,[8],inactive
same,outcome,[9],inactive
same,Potency,[10],inactive
same,outcome,[11],inactive
same,outcome,[12],inactive
same,outcome,[13],inactive
same,Potency,[16],inactive
same,outcome,[14],inactive
same,Potency,[15],inactive
same,Potency,[17],inactive
same,Potency,[18],inactive
COc1cc(S(=O)(=O)Nc2ccccc2)c(OC)cc1N,Potency,[2],inactive
same,Potency,[3],inactive
same,outcome,[4],inactive
same,outcome,[5],inactive
same,outcome,[6],inactive
same,Potency,[7],inactive
same,outcome,[8],inactive
same,outcome,[9],inactive
same,Potency,[10],inactive
same,outcome,[11],inactive
same,outcome,[12],inactive
same,outcome,[13],inactive
same,Potency,[16],inactive
same,outcome,[14],inactive
same,Potency,[15],inactive
same,Potency,[17],inactive
same,Potency,[18],inactive
COc1cc(OC)c2ccc(=O)oc2c1,Potency,[1],inactive
same,Potency,[2],inactive
same,Potency,[3],inactive
same,outcome,[4],inactive
same,outcome,[5],inactive
same,outcome,[6],inactive
same,outcome,[8],inactive
same,outcome,[9],inactive
same,outcome,[11],inactive
same,outcome,[12],inactive
same,outcome,[13],inactive
same,outcome,[14],inactive
